In PubChem BioAssay (NCATS):
Inconclusive results are not listed. Activity calls are given as the source filed them. The call rests on the fitted dose curve; in most records, active means well fitted curve in the direction sought with a large enough effect; inconclusive means small, poorly fitted or top-dose-only effect, or another doubt; inactive means no such curve, though single readings can be large; an effect the other way counts as inactive or inconclusive.

Columns and labels:
[1] = Quantitative High-Throughput drug screen in 47 multiple myeloma cell lines against the NCATS MIPE library collection: KMS26_JCRB cell viability assay (AID 1918975); conditions: KMS26 myeloma cells viability, CellTiter-Glo ATP, 48 h; series mostly up to 45.8 µM; further: nearly all actives have a fitted effect of over 45% in size
How it was run: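 Myeloma cell lines, 500 cells per well, exposed to MIPE 4.0 library compounds for 48 h at 37C, 5% CO2. Viability from ATP by CellTiter-Glo luminescence; normalised to DMSO (100%) and media-only (0%) wells.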

[2] = Quantitative High-Throughput drug screen in 47 multiple myeloma cell lines against the NCATS MIPE library collection: MMM1_PLB cell viability assay (AID 1918976); conditions: MMM1 myeloma cells viability, CellTiter-Glo, 48 h; series mostly up to 45.8 µM; further: nearly all actives have a fitted effect of over 35% in size
How it was run: (§1)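 ATP-based CellTiter-Glo luminescence after 48 h drug exposure (37 °C, 5% CO2) of 500 myeloma cells per well. DMSO-only wells set 100% viability, media-only wells 0%; MIPE 4.0 library added by pin tool.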

[3] = Quantitative High-Throughput drug screen in 47 multiple myeloma cell lines against the NCATS MIPE library collection: NCIH929_DSMZ cell viability assay (AID 1918978); conditions: NCI-H929 myeloma viability, CellTiter-Glo ATP, 48 h; series mostly up to 45.8 µM; further: nearly all actives have a fitted effect of over 35% in size
How it was run: as §1

[4] = Quantitative High-Throughput drug screen in 47 multiple myeloma cell lines against the NCATS MIPE library collection: OCIMY1_PLB cell viability assay (AID 1918979); conditions: OCI-MY1 myeloma viability, CellTiter-Glo ATP, 48 h; series mostly up to 45.8 µM; further: nearly all actives have a fitted effect of over 35% in size
How it was run: as §1

[5] = Quantitative High-Throughput drug screen in 47 multiple myeloma cell lines against the NCATS MIPE library collection: MM1S_ATCC cell viability assay (AID 1918980); conditions: MM1S myeloma viability, CellTiter-Glo ATP luminescence, 48 h; series mostly up to 45.8 µM; further: nearly all actives have a fitted effect of over 45% in size
How it was run: as §1

[6] = Quantitative High-Throughput drug screen in 47 multiple myeloma cell lines against the NCATS MIPE library collection: MM1R_ATCC cell viability assay (AID 1918981); conditions: MM1R multiple myeloma cells, CellTiter-Glo viability, 48 h; series mostly up to 45.8 µM; further: nearly all actives have a fitted effect of over 35% in size
How it was run: as §1

[7] = Quantitative High-Throughput drug screen in 47 multiple myeloma cell lines against the NCATS MIPE library collection: LP1_DSMZ cell viability assay (AID 1918982); conditions: LP1 myeloma viability, CellTiter-Glo ATP luminescence, 48 h; series mostly up to 45.8 µM; further: nearly all actives have a fitted effect of over 35% in size
How it was run: as §1

[8] = Quantitative High-Throughput drug screen in 47 multiple myeloma cell lines against the NCATS MIPE library collection: KMS28PE_JCRB cell viability assay (AID 1918983); conditions: KMS28PE multiple myeloma viability, CellTiter-Glo ATP, 48 h; series mostly up to 45.8 µM; further: nearly all actives have a fitted effect of over 35% in size
How it was run: as §1

[9] = Quantitative High-Throughput drug screen in 47 multiple myeloma cell lines against the NCATS MIPE library collection: L363_DSMZ cell viability assay (AID 1918984); conditions: L363 myeloma viability, CellTiter-Glo ATP luminescence, 48 h; series mostly up to 45.8 µM; further: nearly all actives have a fitted effect of over 40% in size
How it was run: as §1

[10] = Quantitative High-Throughput drug screen in 47 multiple myeloma cell lines against the NCATS MIPE library collection: KMS34_JCRB cell viability assay (AID 1918985); conditions: KMS34 myeloma viability, CellTiter-Glo ATP luminescence, 48 h; series mostly up to 45.8 µM; further: nearly all actives have a fitted effect of over 40% in size
How it was run: as §1

[11] = Quantitative High-Throughput drug screen in 47 multiple myeloma cell lines against the NCATS MIPE library collection: OCIMY7_PLB cell viability assay (AID 1918987); conditions: OCI-MY7 myeloma viability, CellTiter-Glo ATP, 48 h; series mostly up to 45.8 µM; further: nearly all actives have a fitted effect of over 65% in size
How it was run: as §1

[12] = Quantitative High-Throughput drug screen in 47 multiple myeloma cell lines against the NCATS MIPE library collection: OPM1_PLB cell viability assay (AID 1918989); conditions: CellTiter-Glo, 48 h; series mostly up to 45.8 µM; further: nearly all actives have a fitted effect of over 40% in size
How it was run: as §1

[13] = Quantitative High-Throughput drug screen in 47 multiple myeloma cell lines against the NCATS MIPE library collection: SKMM1_PLB cell viability assay (AID 1919863); conditions: SKMM1 myeloma viability, CellTiter-Glo ATP, 48 h; viability: hits give low values; further: nearly all actives have a fitted effect of over 35% in size
How it was run: as §1

[14] = Quantitative High-Throughput drug screen in 47 multiple myeloma cell lines against the NCATS MIPE library collection: U266_ATCC cell viability assay (AID 1919864); conditions: U266 myeloma viability, CellTiter-Glo ATP luminescence, 48 h; series mostly up to 45.8 µM; further: nearly all actives have a fitted effect of over 35% in size
How it was run: as §1

[15] = Quantitative High-Throughput drug screen in 47 multiple myeloma cell lines against the NCATS MIPE library collection: XG6_PLB cell viability assay (AID 1919865); conditions: XG6 myeloma viability, CellTiter-Glo ATP luminescence, 48 h; series mostly up to 45.8 µM; further: nearly all actives have a fitted effect of over 40% in size
How it was run: as §1

[16] = Quantitative High-Throughput drug screen in 47 multiple myeloma cell lines against the NCATS MIPE library collection: XG1_PLB cell viability assay (AID 1919866); conditions: CellTiter-Glo ATP, 48 h; series mostly up to 45.8 µM; further: nearly all actives have a fitted effect of over 35% in size
How it was run: as §1

[17] = Quantitative High-Throughput drug screen in 47 multiple myeloma cell lines against the NCATS MIPE library collection: VP6_DJ cell viability assay (AID 1919867); conditions: ATP luminescence, 48 h; series mostly up to 45.8 µM; further: nearly all actives have a fitted effect of over 40% in size
How it was run: as §1

[18] = Quantitative High-Throughput drug screen in 47 multiple myeloma cell lines against the NCATS MIPE library collection: OCIMY5_PLB cell viability assay (AID 1918988); conditions: OCI-MY5 myeloma viability, ATP luminescence, 48 h; series mostly up to 45.8 µM; further: nearly all actives have a fitted effect of over 65% in size
How it was run: as §1

[19] = Quantitative High-Throughput drug screen in 47 multiple myeloma cell lines against the NCATS MIPE library collection: MOLP8_DSMZ cell viability assay (AID 1918977); conditions: MOLP8 myeloma viability, CellTiter-Glo ATP luminescence, 48 h; series mostly up to 45.8 µM; further: nearly all actives have a fitted effect of over 45% in size
How it was run: as §1

Measured: Potency
Potency means the concentration at half of the fitted maximal effect.

O=C(Nc1ncc(-c2cc(C(F)F)nn2-c2c(Cl)cccc2Cl)s1)C1CC1
active: [1] 2.64 µM | [2] 2.64 µM | [3] 2.64 µM | [4] 0.743 µM | [5] 1.48 µM | [6] 1.32 µM | [7] 1.05 µM | [8] 0.935 µM | [9] 235 nM | [10] 0.264 µM | [11] 166 nM | [12] 0.418 µM | [13] 0.332 µM | [14] 2.96 µM | [15] 0.187 µM | [16] 0.105 µM | [17] 0.418 µM

CCOc1cc2ncc(C#N)c(Nc3ccc(F)c(Cl)c3)c2cc1NC(=O)C=CCN(C)C
active: [1] 20.9 µM | [2] 18.7 µM | [3] 5.9 µM | [4] 18.7 µM | [5] 0.296 µM | [6] 4.18 µM | [7] 10.5 µM | [8] 14.8 µM | [10] 4.69 µM | [11] 74.3 nM | [18] 264 nM | [12] 11.8 µM | [13] 16.6 µM | [14] 18.7 µM | [15] 2.64 µM | [16] 10.5 µM | [17] 4.69 µM

CC(C)C[C@H](NC(=O)CNC(=O)c1cc(Cl)ccc1Cl)B(O)O
active: [1] 0.118 µM | [2] 9.35 µM | [3] 0.0372 µM | [4] 0.0662 µM | [5] 0.0418 µM | [6] 0.0418 µM | [7] 0.132 µM | [8] 0.0833 µM | [9] 132 nM | [10] 0.059 µM | [11] 41.8 nM | [18] 37.2 nM | [12] 0.0469 µM | [13] 0.296 µM | [15] 0.0372 µM | [16] 0.0469 µM | [17] 0.0372 µM

COc1cc(=C2C=c3ccccc3=N2)[nH]c1=Cc1[nH]c(C)cc1C
active: [1] 2.35 µM | [2] 2.09 µM | [3] 5.26 µM | [4] 3.72 µM | [5] 4.18 µM | [6] 1.05 µM | [7] 0.743 µM | [8] 1.66 µM | [10] 1.48 µM | [11] 1480 nM | [18] 833 nM | [12] 5.9 µM | [13] 4.18 µM | [14] 5.26 µM | [15] 5.9 µM | [16] 2.09 µM | [17] 1.66 µM

C=CC(=O)Nc1cc2c(Nc3ccc(F)c(Cl)c3)ncnc2cc1OCCCN1CCOCC1
active: [1] 5.26 µM | [2] 18.7 µM | [19] 8.33 µM | [4] 23.5 µM | [5] 18.7 µM | [6] 8.33 µM | [7] 16.6 µM | [8] 18.7 µM | [10] 14.8 µM | [11] 296 nM | [18] 5900 nM | [12] 2.96 µM | [13] 16.6 µM | [14] 18.7 µM | [15] 1.66 µM | [16] 2.64 µM | [17] 1.18 µM
